Assay in all cases: DAPPL (digital affinity profiling via proximity ligation, sequencing); 10 mM Tris-HCl pH 7.5, 50 mM NaCl, 1 mM DTT, 4% glycerol, room temperature, 30 min; GST-TFs on glutathione beads, 16-mer random dsDNA library, 0.1% formaldehyde crosslink after washing; high values mean tight binding
The target of one assay is T1, FLI1 (Homo sapiens, UniProt Q01543 1-452).
T1 sequence: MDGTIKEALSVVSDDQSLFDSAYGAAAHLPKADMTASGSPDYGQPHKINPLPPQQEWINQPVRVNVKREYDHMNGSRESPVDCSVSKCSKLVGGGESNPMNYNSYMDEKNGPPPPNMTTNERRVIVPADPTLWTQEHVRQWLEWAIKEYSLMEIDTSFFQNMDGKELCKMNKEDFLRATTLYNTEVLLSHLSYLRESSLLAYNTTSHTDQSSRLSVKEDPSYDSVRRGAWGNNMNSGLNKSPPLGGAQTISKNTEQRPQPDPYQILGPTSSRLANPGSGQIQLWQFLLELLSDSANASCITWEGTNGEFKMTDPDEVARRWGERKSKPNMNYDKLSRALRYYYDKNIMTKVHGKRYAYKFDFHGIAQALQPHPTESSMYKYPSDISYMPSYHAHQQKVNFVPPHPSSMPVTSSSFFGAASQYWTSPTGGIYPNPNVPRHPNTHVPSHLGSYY
The settings on record: protein: recombinant; tags: N-terminal GST; dsDNA, one strand shown. Summed up:
(§1)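 After expression in yeast as GST fusions, human transcription factors were bound to glutathione beads, DNA-barcoded and mixed with a tag-only sample. The pools were incubated with 200 nmole of a 16-mer random double-stranded DNA library in Tris/NaCl/DTT/glycerol buffer (30 min, room temperature), washed and crosslinked with 0.1% formaldehyde. Proximity ligation with BsaI/T4 ligase ran for 1 h at 37 °C, before PCR amplification and sequencing on an Illumina NextSeq500. Binding signal is a hexamer's read frequency for a factor divided by its frequency for the tag-only sample.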

Another assay has as its target T2, ELK1 (Homo sapiens, UniProt P19419 1-428).
T2 sequence: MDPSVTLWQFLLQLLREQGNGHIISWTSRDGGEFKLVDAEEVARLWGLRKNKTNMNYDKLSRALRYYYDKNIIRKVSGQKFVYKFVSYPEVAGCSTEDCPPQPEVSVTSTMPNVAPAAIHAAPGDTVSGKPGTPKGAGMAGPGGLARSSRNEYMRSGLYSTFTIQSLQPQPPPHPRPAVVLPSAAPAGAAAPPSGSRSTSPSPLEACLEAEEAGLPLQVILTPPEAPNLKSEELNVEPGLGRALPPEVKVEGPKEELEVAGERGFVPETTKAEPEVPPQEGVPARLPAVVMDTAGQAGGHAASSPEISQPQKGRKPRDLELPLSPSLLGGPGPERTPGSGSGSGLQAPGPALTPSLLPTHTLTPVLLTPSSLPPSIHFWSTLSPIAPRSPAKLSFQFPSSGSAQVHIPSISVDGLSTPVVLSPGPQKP
The settings on record: protein: recombinant; tags: N-terminal GST; dsDNA, one strand shown. Summed up: as §1

The target of the next assay is T3, GABPA (Homo sapiens, UniProt Q06546 1-454).
T3 sequence: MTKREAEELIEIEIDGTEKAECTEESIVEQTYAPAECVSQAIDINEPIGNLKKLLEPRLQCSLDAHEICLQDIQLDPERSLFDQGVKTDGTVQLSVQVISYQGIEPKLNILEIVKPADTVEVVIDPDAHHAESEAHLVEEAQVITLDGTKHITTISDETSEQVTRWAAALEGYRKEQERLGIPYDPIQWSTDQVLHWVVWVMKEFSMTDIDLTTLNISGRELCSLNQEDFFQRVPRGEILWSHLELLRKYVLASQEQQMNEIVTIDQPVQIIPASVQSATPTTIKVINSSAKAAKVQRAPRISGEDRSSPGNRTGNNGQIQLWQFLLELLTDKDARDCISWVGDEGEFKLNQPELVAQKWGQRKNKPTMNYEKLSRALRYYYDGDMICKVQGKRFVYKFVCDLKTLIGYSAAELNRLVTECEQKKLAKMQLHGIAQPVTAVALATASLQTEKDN
The settings on record: protein: recombinant; tags: N-terminal GST; dsDNA, one strand shown. In a few lines:
as §1

A further assay deals with T4, ERG (Homo sapiens, UniProt P11308 1-479).
T4 sequence: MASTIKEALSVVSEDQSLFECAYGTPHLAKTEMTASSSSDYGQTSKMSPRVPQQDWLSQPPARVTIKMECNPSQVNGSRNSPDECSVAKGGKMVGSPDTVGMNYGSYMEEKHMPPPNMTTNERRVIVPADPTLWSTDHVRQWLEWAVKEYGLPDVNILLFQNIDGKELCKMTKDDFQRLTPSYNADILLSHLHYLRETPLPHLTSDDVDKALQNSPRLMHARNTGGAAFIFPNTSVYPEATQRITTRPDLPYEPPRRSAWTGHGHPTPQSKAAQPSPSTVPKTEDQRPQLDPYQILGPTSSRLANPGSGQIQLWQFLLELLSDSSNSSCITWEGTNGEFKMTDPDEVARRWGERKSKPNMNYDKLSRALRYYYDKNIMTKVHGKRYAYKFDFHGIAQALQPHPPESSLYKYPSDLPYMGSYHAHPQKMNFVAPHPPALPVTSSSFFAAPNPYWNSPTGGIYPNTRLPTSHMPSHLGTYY
The settings on record: protein: recombinant; tags: N-terminal GST; dsDNA, one strand shown. Summed up:
as §1

In a further assay the target is ELF1 (Homo sapiens, UniProt P32519 1-619). The settings on record: protein: recombinant; tags: N-terminal GST; dsDNA, one strand shown. In a few lines:
as §1

For another assay, the target named is T5, EHF (Homo sapiens, UniProt Q9NZC4 1-300).
T5 sequence: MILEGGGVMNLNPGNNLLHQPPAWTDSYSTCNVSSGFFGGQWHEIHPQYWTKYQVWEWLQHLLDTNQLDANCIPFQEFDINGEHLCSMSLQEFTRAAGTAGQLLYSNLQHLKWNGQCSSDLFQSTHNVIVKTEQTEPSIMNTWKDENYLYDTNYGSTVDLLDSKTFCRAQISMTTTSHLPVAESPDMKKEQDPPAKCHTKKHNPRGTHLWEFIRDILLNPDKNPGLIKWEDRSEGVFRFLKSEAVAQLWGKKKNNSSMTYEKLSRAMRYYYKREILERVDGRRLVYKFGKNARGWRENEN
The settings on record: protein: recombinant; tags: N-terminal GST; dsDNA, one strand shown. In a few lines: as §1

The target of another assay is SPI1 (Homo sapiens, UniProt P17947 1-270). The settings on record: protein: recombinant; tags: N-terminal GST; dsDNA, one strand shown. In a few lines:
as §1

In the next assay the target is SPIB (Homo sapiens, UniProt Q01892 1-262). The settings on record: protein: recombinant; tags: N-terminal GST; dsDNA, one strand shown. In a few lines:
as §1

The target in a further assay is T6, ELK3 (Homo sapiens, UniProt P41970 1-407).
T6 sequence: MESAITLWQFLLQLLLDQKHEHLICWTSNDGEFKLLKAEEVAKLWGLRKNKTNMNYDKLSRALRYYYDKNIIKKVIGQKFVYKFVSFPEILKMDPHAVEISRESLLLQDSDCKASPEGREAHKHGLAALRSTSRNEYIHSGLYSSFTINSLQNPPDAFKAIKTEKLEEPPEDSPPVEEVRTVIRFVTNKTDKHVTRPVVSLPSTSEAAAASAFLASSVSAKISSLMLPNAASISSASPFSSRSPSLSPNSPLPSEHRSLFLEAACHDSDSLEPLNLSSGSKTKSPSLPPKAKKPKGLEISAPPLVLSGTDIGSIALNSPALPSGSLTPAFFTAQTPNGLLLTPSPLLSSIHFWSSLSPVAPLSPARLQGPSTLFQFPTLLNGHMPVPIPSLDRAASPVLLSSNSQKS
The settings on record: protein: recombinant; tags: N-terminal GST; dsDNA, one strand shown. In a few lines: as §1

Another assay addresses T7, FEV (Homo sapiens, UniProt Q99581 1-238).
T7 sequence: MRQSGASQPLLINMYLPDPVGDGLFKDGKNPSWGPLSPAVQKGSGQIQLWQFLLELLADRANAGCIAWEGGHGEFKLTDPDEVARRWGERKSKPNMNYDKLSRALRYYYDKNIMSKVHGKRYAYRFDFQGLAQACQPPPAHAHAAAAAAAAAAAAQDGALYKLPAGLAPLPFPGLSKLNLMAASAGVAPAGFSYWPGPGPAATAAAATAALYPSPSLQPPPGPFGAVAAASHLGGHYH
The settings on record: protein: recombinant; tags: N-terminal GST; dsDNA, one strand shown. In a few lines: as §1

For a further assay, the target named is ETV5 (Homo sapiens, UniProt P41161 1-510). The settings on record: protein: recombinant; tags: N-terminal GST; dsDNA, one strand shown. In a few lines:
as §1

The next assay deals with HSF1 (Homo sapiens, UniProt Q00613 1-529). The settings on record: protein: recombinant; tags: N-terminal GST; chain copies: 3; dsDNA, one strand shown. In a few lines: as §1
The next assay deals with T8, SPIC (Homo sapiens, UniProt Q8N5J4 1-248).
T8 sequence: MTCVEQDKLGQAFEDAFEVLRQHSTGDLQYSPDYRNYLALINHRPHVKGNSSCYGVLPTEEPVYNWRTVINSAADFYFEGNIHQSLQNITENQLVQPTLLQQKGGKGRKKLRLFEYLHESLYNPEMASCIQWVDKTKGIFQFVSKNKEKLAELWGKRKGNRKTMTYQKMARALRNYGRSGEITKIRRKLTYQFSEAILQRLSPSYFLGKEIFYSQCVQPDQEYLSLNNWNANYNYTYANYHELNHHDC
The settings on record: protein: recombinant; tags: N-terminal GST; dsDNA, one strand shown. In a few lines: as §1

The next assay has as its target ELF4 (Homo sapiens, UniProt Q99607 1-663). The settings on record: protein: recombinant; tags: N-terminal GST; dsDNA, one strand shown. Summed up: as §1
For the next assay, the target named is T9, ELK4 (Homo sapiens, UniProt P28324-2 1-405).
T9 sequence: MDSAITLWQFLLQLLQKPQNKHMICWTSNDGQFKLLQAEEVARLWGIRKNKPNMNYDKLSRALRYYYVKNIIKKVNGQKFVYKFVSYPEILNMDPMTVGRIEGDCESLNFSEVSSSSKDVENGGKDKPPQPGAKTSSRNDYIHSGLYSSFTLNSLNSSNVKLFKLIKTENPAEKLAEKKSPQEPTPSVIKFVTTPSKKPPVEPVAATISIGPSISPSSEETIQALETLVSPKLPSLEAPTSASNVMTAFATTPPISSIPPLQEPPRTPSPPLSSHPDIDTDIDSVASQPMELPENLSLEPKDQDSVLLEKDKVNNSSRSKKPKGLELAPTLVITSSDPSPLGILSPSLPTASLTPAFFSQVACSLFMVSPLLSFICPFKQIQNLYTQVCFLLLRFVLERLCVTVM
The settings on record: protein: recombinant; tags: N-terminal GST; dsDNA, one strand shown. Summed up:
as §1

The target of the next assay is T10, ETV2 (Homo sapiens, UniProt O00321 1-342).
T10 sequence: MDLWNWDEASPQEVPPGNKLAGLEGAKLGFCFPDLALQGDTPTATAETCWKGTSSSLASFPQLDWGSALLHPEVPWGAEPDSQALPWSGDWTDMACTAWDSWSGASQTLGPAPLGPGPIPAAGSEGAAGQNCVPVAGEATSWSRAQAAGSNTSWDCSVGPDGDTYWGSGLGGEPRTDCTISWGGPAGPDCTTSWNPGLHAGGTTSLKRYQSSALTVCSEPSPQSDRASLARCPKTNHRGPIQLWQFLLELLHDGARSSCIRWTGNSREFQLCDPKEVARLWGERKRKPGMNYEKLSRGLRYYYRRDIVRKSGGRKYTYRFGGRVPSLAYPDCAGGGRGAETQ
The settings on record: protein: recombinant; tags: N-terminal GST; dsDNA, one strand shown. Summed up: as §1

The target of the next assay is T11, ELF3 (Homo sapiens, UniProt P78545 1-371).
T11 sequence: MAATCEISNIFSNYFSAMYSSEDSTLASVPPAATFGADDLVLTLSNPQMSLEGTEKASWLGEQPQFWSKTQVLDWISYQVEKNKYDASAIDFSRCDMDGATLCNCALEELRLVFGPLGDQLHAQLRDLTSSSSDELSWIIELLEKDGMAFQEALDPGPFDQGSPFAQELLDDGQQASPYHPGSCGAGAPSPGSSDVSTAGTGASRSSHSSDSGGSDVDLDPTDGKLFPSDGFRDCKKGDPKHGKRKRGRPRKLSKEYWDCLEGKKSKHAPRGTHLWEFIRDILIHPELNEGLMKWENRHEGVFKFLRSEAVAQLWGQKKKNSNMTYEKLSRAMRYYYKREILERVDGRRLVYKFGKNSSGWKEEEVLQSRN
The settings on record: protein: recombinant; tags: N-terminal GST; dsDNA, one strand shown. In a few lines:
as §1

Another assay deals with ETV1 (Homo sapiens, UniProt P50549 1-477). The settings on record: protein: recombinant; tags: N-terminal GST; dsDNA, one strand shown. Summed up: as §1
Chain of ETV1 (P50549 whole entry): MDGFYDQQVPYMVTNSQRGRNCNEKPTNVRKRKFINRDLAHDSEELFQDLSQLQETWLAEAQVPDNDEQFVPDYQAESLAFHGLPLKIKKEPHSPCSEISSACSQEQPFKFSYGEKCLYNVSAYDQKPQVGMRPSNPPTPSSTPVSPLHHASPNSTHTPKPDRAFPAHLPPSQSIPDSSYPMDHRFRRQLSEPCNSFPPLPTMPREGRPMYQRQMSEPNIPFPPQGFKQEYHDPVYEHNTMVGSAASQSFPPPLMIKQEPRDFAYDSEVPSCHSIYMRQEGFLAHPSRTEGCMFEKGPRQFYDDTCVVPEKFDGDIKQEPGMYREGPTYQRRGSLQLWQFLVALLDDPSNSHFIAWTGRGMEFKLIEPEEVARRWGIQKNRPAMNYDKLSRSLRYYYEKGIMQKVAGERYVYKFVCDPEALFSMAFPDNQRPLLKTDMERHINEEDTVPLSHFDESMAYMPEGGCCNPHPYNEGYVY

Chain of ELF4 (Q99607 whole entry): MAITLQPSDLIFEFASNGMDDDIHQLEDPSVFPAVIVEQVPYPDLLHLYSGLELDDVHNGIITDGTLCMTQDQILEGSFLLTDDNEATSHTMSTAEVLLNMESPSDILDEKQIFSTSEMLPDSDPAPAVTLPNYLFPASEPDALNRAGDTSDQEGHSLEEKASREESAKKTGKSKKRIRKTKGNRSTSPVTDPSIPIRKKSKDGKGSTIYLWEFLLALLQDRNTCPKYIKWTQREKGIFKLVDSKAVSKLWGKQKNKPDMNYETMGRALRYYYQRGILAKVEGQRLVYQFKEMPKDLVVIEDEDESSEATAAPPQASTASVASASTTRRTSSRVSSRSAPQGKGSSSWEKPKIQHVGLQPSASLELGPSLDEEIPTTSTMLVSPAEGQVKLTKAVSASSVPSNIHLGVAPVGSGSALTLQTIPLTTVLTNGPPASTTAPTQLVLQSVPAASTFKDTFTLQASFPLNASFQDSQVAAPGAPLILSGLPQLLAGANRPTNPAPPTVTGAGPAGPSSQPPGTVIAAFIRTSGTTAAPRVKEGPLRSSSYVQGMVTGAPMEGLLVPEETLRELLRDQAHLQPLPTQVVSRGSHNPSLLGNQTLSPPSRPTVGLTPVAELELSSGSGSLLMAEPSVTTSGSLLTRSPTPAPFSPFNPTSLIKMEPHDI
Chain of SPIB (Q01892 whole entry): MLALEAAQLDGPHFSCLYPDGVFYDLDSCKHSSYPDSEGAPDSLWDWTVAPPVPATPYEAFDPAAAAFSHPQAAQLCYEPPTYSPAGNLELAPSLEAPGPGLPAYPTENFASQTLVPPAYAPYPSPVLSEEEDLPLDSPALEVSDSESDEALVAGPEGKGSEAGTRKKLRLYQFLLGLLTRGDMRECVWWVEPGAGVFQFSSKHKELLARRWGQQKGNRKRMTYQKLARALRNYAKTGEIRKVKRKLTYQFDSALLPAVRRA
Chain of ETV5 (P41161 whole entry): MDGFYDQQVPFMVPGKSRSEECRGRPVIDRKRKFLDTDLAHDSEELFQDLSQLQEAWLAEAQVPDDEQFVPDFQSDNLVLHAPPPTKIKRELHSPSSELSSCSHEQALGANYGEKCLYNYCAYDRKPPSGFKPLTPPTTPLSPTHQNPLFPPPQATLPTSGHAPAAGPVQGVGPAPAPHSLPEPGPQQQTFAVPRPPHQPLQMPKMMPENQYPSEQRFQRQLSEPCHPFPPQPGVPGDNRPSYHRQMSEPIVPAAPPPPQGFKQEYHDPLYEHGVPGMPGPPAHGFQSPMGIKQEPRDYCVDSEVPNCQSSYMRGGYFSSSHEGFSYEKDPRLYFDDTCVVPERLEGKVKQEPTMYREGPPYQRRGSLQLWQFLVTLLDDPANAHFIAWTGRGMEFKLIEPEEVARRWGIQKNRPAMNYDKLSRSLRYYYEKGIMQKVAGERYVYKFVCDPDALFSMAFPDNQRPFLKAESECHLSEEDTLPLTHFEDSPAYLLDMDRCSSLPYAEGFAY
Chain of ELF1 (P32519 whole entry): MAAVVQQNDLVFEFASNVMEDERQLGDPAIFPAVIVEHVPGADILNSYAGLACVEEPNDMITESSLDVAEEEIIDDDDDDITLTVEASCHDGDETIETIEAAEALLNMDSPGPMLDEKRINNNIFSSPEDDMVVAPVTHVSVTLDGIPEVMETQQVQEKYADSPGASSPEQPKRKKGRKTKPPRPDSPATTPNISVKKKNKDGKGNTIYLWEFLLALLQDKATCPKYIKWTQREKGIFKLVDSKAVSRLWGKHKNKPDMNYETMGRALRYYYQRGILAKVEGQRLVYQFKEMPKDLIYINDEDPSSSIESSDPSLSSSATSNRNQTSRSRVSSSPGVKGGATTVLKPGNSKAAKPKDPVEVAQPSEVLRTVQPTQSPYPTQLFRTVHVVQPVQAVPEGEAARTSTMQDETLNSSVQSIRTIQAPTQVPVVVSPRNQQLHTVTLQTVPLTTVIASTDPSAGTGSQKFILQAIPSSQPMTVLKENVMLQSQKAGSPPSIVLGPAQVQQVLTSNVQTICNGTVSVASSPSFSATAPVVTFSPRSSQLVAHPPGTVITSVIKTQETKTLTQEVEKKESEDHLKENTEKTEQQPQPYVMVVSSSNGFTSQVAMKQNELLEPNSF
Chain of HSF1 (Q00613 whole entry): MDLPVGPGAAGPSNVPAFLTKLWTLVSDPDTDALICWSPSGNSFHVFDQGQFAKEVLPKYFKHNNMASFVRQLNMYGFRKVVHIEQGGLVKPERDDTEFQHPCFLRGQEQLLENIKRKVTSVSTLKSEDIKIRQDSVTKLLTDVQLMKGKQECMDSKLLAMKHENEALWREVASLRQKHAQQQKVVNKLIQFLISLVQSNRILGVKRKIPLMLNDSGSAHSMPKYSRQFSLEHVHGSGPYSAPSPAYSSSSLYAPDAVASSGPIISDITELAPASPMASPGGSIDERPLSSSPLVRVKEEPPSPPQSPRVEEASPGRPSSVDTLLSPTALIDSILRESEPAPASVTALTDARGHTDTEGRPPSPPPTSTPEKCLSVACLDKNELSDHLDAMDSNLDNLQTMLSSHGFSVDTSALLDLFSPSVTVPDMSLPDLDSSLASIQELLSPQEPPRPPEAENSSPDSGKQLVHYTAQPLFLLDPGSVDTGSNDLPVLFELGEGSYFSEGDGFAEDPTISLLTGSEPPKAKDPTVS

Consider TGCTAC, for which the binding signal with FLI1 was 1.35 fold enrichment (6-mer frequency, TF over GST control); in the assay with ELK1, 1.26 fold enrichment (6-mer frequency, TF over GST control); with GABPA it was 1.24 fold enrichment (6-mer frequency, TF over GST control); with ERG it was 1.27 fold enrichment (6-mer frequency, TF over GST control); with ELF1, 1.25 fold enrichment (6-mer frequency, TF over GST control); with EHF, 1.23 fold enrichment (6-mer frequency, TF over GST control). Moreover, the binding signal was 1.29 fold enrichment (6-mer frequency, TF over GST control) with SPI1; 1.25 fold enrichment (6-mer frequency, TF over GST control) with SPIB; 1.26 fold enrichment (6-mer frequency, TF over GST control) with ELK3; 1.36 fold enrichment (6-mer frequency, TF over GST control) with FEV; 1.25 fold enrichment (6-mer frequency, TF over GST control) in the assay with ETV5; 1.03 fold enrichment (6-mer frequency, TF over GST control) in the assay with HSF1. The binding signal with SPIC was 1.41 fold enrichment (6-mer frequency, TF over GST control); with ELF4, 1.23 fold enrichment (6-mer frequency, TF over GST control); with ELK4, 1.4 fold enrichment (6-mer frequency, TF over GST control); with ETV2, 1.24 fold enrichment (6-mer frequency, TF over GST control); with ELF3 it was 1.25 fold enrichment (6-mer frequency, TF over GST control); in the assay with ETV1, 1.42 fold enrichment (6-mer frequency, TF over GST control).

Source of the values: paper PMC7862700, “An all-to-all approach to the identification of sequence-specific readers for epigenetic DNA modifications on cytosine”.
